Screening data (PubChem)
Most compounds without a hit are left out; they make up all but 11% or so of the library.
NIH3T3 tox = Cytotoxic Profiling in NIH 3T3 Cell Line of Diverse Libraries Using Quantitative High-Throughput Screening; Potency, µM (doses to about 96.7 µM), without a hit: at the top dose activity change, negative = cytotoxicity, hits mostly inhibitors; NIH 3T3 viability, CellTiter-Glo ATP luminescence, 48-72 h; hit rate 4.3% among 94,000; also: nearly all actives have a fitted effect of over 55% in size
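Cytotoxicity was measured by CellTiter-Glo ATP luminescence after 48 or 72 h compound exposure at 37 °C. Mouse NIH 3T3 fibroblasts were seeded at 400 cells/well and dosed by 23 nL pin transfer.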
FLuc inh = Firefly luciferase inhibition profiling of diverse chemical library using quantitative high-throughput screening. Luciferin 4-monooxygenase (Photinus pyralis), P08659. purified P. pyralis luciferase, luminescence, biochemical. Potency, µM (top dose mostly 115 µM), most hits filed as inhibitors. hit rate 2.5% among 76,000. AID 1347043, 2019; also: nearly all actives have a fitted effect of over 65% in size
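Inhibitors were tested against purified firefly luciferase in a biochemical, low-substrate format (both substrates at 10uM) and luminescence measured with a CCD imager.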
HEK cytotox = Cytotoxic Profiling in HEK 293 Cell Line of Diverse Libraries Using Quantitative High-Throughput Screening | HEK 293 viability, ATP luminescence (CellTiter-Glo), 48-72 h | Potency, µM (doses to about 115 µM), for the others: at the highest dose activity change, negative = cytotoxicity, actives largely listed as inhibitors | hit rate 6.6% among 94,000; also: nearly all actives have a fitted effect of over 60% in size
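qHTS cytotoxicity; HEK 293, 250 cells/well; compound pinned; 48 or 72 hr, 37 degree Celsius, 5% CO2, 95% humidity; CellTiter-Glo, 10 min RT; luminescence (ATP).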
NPR1 antag = Natriuretic polypeptide receptor (hNpr1) antagonism - Primary qHTS; HEK293 hNpr1 GloSensor cGMP, ANP-stimulated luminescence; Potency, µM (top dose mostly 46.3 µM), for the others: at the top dose activity change, negative = inhibition, hits mostly inhibitors; hit rate 1.6% among 76,000; AID 1347048, 2019; calls by dose curve; also: nearly all actives have a fitted effect of over 60% in size
Target sequence (P16066 whole entry, looked up): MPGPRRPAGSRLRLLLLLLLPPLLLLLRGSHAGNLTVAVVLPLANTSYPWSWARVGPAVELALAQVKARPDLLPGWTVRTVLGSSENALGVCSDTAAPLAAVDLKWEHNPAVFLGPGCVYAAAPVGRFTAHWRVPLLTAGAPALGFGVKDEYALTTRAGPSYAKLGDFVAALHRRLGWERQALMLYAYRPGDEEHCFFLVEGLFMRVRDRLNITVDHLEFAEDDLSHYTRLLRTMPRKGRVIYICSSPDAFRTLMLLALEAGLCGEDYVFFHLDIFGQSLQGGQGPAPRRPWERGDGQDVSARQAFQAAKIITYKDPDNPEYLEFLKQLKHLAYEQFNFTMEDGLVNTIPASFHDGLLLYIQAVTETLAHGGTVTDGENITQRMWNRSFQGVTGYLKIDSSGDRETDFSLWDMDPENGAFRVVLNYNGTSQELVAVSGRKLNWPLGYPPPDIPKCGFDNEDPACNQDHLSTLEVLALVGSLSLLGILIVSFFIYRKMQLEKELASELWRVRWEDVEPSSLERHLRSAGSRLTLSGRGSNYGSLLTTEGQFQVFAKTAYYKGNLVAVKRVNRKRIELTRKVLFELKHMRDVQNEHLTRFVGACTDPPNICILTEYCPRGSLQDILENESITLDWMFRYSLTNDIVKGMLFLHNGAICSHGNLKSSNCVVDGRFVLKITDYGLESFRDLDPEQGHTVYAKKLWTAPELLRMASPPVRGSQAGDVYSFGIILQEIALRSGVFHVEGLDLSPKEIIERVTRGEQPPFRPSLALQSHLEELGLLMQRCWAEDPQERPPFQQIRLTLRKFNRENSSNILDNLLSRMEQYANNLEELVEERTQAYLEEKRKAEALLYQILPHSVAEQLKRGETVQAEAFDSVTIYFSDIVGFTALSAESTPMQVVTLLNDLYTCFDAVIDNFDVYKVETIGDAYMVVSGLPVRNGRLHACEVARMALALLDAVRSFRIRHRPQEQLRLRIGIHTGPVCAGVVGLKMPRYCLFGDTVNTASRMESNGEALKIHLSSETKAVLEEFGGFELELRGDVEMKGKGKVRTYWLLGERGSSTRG
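Compound pre-incubated 30 min at room temperature on GloSensor-loaded HEK293 cells stably carrying hNpr1 and the pGS-40F cGMP biosensor. Stimulation uses hNppA at 0.1 nM final; luminescence is taken at baseline and 20 min post-agonist.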
An asterisk follows results filed as active; i = inactive; ? = inconclusive; · = no result shown; ! = not confirmed by another sample; [ ] = dose if it differs, or a comment. Unless noted, calls follow the shape of the dose curve; as a rule, active = well fitted curve in the direction sought with a large enough effect; inconclusive = small, poorly fitted or top-dose-only effect, or another doubt; inactive = no such curve, though single readings can be large; an effect the other way counts as inactive or inconclusive. % is scaled to controls: 0 for no effect and ±100 for the full control effect; potency is read from the fitted curve at half-maximal effect.

SMILES | NIH3T3 tox | FLuc inh | HEK cytotox | NPR1 antag
CC(=O)N1CCCN(C(=O)C2CCN(c3nccc(Nc4ccc(C)cc4)n3)CC2)CC1 | ? | · | -27% | ·
C[C@H]1CCCN1C(=O)c1nnc(COc2ccc(C#N)cc2)n1-c1cccnc1 | 40µM* | i | ? | -4%[70.6 µM]
Cc1cccc(C(=O)NC2CCN(c3cc(-c4ccc(Cl)cc4)[nH]n3)CC2)c1 | ? | i | ? | -2%
OCC1CN(c2ccncn2)CC12CCN(Cc1ccc(F)c(F)c1)CC2 (stereo unspecified) | ? | i | ? | -14%
CC1(C(=O)N2CCC(c3ccccc3)CC2)COCc2cnc(Nc3ccccc3)nc21 (stereo unspecified) | 45µM* | i | 63µM* | ?
Cc1ccc(C(=O)N2CCC(CCC(=O)NCCc3c[nH]c4ccccc34)CC2)cc1 | ? | 32µM* | ? | -24%
CCN1c2cc(C(=O)Nc3cccc(SC)c3)ccc2C(=O)N2CCCCCC21 (stereo unspecified) | 22µM* | i | 22µM* | ?
COc1cc(F)cc(-c2ncc3c(n2)OCCN(Cc2ccc(F)cc2F)C3=O)c1 | ? | i | ? | ?
CCN(CC)c1ccc(NC(=O)CCn2ccn3nc4c(c3c2=O)CCCC4)c(C)c1 | 40µM* | i | ? | -3%
COc1ccc(CN2Cc3[nH]nc(-c4ccnn4C)c3CC2=O)cc1 | ? | i | 112µM* | -17%[70.6 µM]
COc1ccc(-c2ccc3nc(-c4ccc(F)c(C)c4)oc3c2)c(OC)c1OC | -20% | ? | 89µM* | -1%
Cc1noc(-c2ccc3c(c2)OCO3)c1C(=O)NCCC(c1ccccc1)c1ccccc1 | ? | i | 22µM* | -17%
COc1ccccc1Nc1ccnc(N2CCC(NC(=O)C3CCCC3)CC2)n1 | ? | · | -27% | ·
CC(C)(C)C(=O)NCCNC(=O)c1ccc(-c2cccc(C(F)(F)F)c2)cc1 | ? | · | 28µM* | ·
O=[S+]([O-])(Nc1cccnc1)c1ccc2c(c1)OCCN(Cc1ccccc1)C2 | ? | i | ? | ?
CN(C)C(=O)CCc1ccc2c(c1)CN(C(=O)CC1CCCC1)CCO2 | -34% | · | ? | ·
NCCc1cccc(CN2CCCC(COc3ccccc3F)C2)c1 (stereo unspecified) | 35µM* | i | ? | -1%
COc1ccc(CN2CCNc3cc(Nc4ccccc4)ncc3C2)cc1 | ? | i | 71µM* | -30%[70.6 µM]
COc1ccc(CN2CCC3(CC(=O)NC3=O)C2)cc1OCc1ccccc1 (stereo unspecified) | i | i | 1% | 3%
O=C(NCCc1ccncc1)C1c2ccccc2C(=O)N(C2CCCCC2)C12CCCCC2 (stereo unspecified) | ? | i | 40µM* | -30%
Cc1ccc(C2Cn3nnc(C(=O)N4CCC(C(=O)NCc5ccco5)CC4)c3CO2)cc1 (stereo unspecified) | i | 32µM* | 3% | 5%
O=C(NCCCc1ccccc1)c1ccc2nc(-c3cccnc3Cl)oc2c1 | 45µM* | · | ? | ·
O=C(c1nc2cccnc2n(Cc2ccccc2)c1=O)N1CCN([S+](=O)([O-])c2cccc(C(F)(F)F)c2)CC1 | -22% | · | ? | ·
C[C@H]1[C@@H]2[C@H]3OC(=O)[C@H](C)C3CC[C@@]2(C)CC[C@@H]1NC(=O)c1ccncc1 (stereo partly specified) | -28%[138 µM] | i | -29%[172 µM] | -4%[70.6 µM]
CC1(c2ccccc2)N(Cc2ncccn2)C(=O)OC12CCN(C(=O)Cc1ccc3c(c1)OCO3)CC2 (stereo unspecified) | 40µM* | i | -19% | -4%
SMILES | NIH3T3 tox | FLuc inh | HEK cytotox | NPR1 antag
Cc1ccc(C2NC(=O)N(CC(=O)Nc3ccc(C(F)(F)F)cc3)C3=C2C(=O)OC3)cc1 (stereo unspecified) | 32µM* | i | 25µM* | ?
CC(=O)NCCC(=O)N1Cc2ccccc2CC2(CCCCN2CC2CCCC2)C1 (stereo unspecified) | -15% | · | -11% | ·
C1=C(c2nc(-c3cncnc3)cc3c2ccn3Cc2cccnc2)CCOC1 | ? | i | -16%[172 µM] | 3%[70.6 µM]
CC(C)c1ccc(CC(=O)N2CCCc3ncc(C(=O)NCc4cccnc4)cc32)cc1 | -26%[138 µM] | i | ? | 0%[70.6 µM]
O=C(NCCc1ccncc1)C1c2ccccc2C(=O)N(Cc2ccccc2)C12CCCC2 (stereo unspecified) | ? | i | ? | -16%
CC(=O)Nc1cccc(-c2ccc3c(n2)CN(Cc2ccccc2F)C(=O)CO3)c1 | ? | i | ? | -12%[70.6 µM]
O=C(NCCn1ccn2nc(-c3ccc(F)cc3)cc2c1=O)c1c(F)cccc1Cl | ? | i | 32µM* | 2%
CCN(CC)C(=O)CN1C(=O)C2(CCCCC2)C1c1ccccc1 (stereo unspecified) | -8% | · | -10% | ·
O=C(c1ccc(OC2CCN(C(=O)c3ccc(F)cc3)CC2)nc1)N1CCOCC1 | ? | i | -6% | -1%
COc1cc(F)ccc1-c1cc(-c2cn[nH]c2)c2cncn2c1 | 32µM* | i | ? | -11%[70.6 µM]
COc1ccc(-c2cc(N3CCC(NC(=O)c4cc(C)cc(C)c4)C3)n[nH]2)cc1 (stereo unspecified) | -17% | i | ? | -9%
Cc1nn(-c2ccccc2)c2c1C(C(C)C)N(C1CCCN(C(=O)c3ccc(Cl)nc3)C1)C2=O (stereo unspecified) | ? | · | 40µM* | ·
CCCN(CC1CC1)C(=O)CCC1CCN(S(=O)(=O)c2ccccc2)CC1 | ? | i | ? | -16%
O=C(NCC1CCCN(Cc2ncccn2)C1)c1ccc(-c2ccccc2)cc1 (stereo unspecified) | -9% | i | ? | -1%
CN(Cc1cccnc1)c1ccc2ncc(Nc3cccc(N[S+](C)(=O)[O-])c3)n2n1 | ? | i | -15%[172 µM] | -3%[70.6 µM]
COc1ncccc1C(=O)N1CCC(CCC(=O)N2CCC(Cc3ccccc3)CC2)CC1 | ? | i | 35µM* | ?
O=C(NCc1ccccn1)C1CCCN(c2ccnc3ccnn23)C1 (stereo unspecified) | ? | · | -21% | ·
CCCNC(=O)NC[C@@H]1C=C(C)[C@H](Cc2nc3ccccc3[nH]2)C[C@H]1C(C)C | 35µM* | i | 100µM* | ?
Cc1ccc(C(=O)N2CCC3(C2)C(=O)N(CCc2ccccc2)c2ccccc23)cc1 (stereo unspecified) | 40µM*! | i | 32µM*! | -10%
Cc1ccc(S(=O)(=O)N(C)C2CCOc3ccccc32)cc1 (stereo unspecified) | ? | i | 100µM* | -3%[70.6 µM]
O=[S+]([O-])(NCC1CN(Cc2cccc(Cl)c2)CC12CN(c1ccccc1)C2)c1ccccc1 (stereo unspecified) | ? | i | ? | -8%
CCOc1ccccc1NC(=O)Cn1c(N2CCN(c3ccccc3)CC2)nc(C)cc1=O | 3% | i | -11% | 1%
CN1CCc2c([nH]c3ccccc23)C12CCN(C(=O)c1ccccc1)CC2 | -10% | i | -27% | -2%
O=C(NCCCc1ccccc1)C1CCCN1Cc1ccc(-c2cncnc2)cc1 (stereo unspecified) | -39% | · | ? | ·
